Experimental data reported in PubChem BioAssay AID819 (Columbia University Molecular Screening Center, 2007).
Among all 94,000 compounds or so, about 280 (0.3%) were called active. The sample holds actives, similar compounds and a random draw of the others, so the mix is not that of the screen. A number with no mark means an inactive call.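 The calls were made as follows: active = activation above 40%, about the mean plus 3 SD, also judged a hit on visual image review; inconclusive = activation above 40% but not a hit on visual review; inactive = activation not above 40% and no visual hit.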

Assay: enhancers of NFkB p65 translocation in HUVEC – imaging, IL-1B stimulus, high-content imaging, primary screen (AID 819);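 also: percent activation is computed from the nuclear over cytoplasmic p65 intensity ratio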
Conditions: HUVEC IL-1B NFkB p65 nuclear translocation imaging; at 2 µM; stronger effect = higher value

SMILES	activation
CC(Oc1ccc(Cl)cc1Cl)C(=O)/C=C/N(C)C (stereo not given)	4.7%
COCc1cc(C(C)=O)ccc1OC	2.42%
CC12c3ccccc3C(c3ccccc31)C1C(=O)N(Cc3cccnc3)C(=O)C12 (stereo not given)	-8.61%
COc1ccc(C(=O)Nc2nc(-c3ccc(OC)cc3)c(-c3ccc([N+](=O)[O-])cc3)s2)cc1	1.5%
Cc1c(Br)cc(C(=O)N2CCCCCC2)c(C)c1C	11.9%
O=C(CSc1nnnn1-c1ccccc1)NCc1ccco1	-8.15%
O=C(CCc1ccc(S(=O)(=O)NC2CCCCC2)cc1)NCc1ccccc1	1.98%
CCn1c(Cc2cccs2)nnc1SCC(=O)c1ccc(C)cc1	8.94%
Cc1[nH][nH]c(=O)c1C(c1ccc(-c2ccc(Cl)cc2)o1)c1c(C)[nH][nH]c1=O	49.6% (active)
C/C=C/C(=O)Nc1nnc(C(C)C)s1	11.2%
CCOC(=O)NNC(=O)c1ccc(Cl)cc1	-2.19%
CC(=O)c1cnc(SCCN2C(=O)c3ccccc3C2=O)nc1C	-4.03%
ONC(=Nc1ccc(Cl)cc1)c1ccccc1Cl	16.3%
COc1ccccc1OCCNc1cc(N2CCOCC2)ccc1[N+](=O)[O-]	7.12%
O=C1C(=O)N(c2ccccc2)c2ccccc21	-1.05%
CC(C)c1cc(C(N)=O)c(NC(=O)c2cccc(COc3ccc(Br)cc3)c2)s1	2.73%
CC(C)c1ccc(N2CCN(C(=O)c3ccccc3NC(=O)/C=C(\C(=O)O)c3ccccc3)CC2)cc1	24.1%
CC(C)(CCl)C(=O)Nc1ccc(Sc2ccc(F)cc2)cc1	-5.55%
O=C(CN1C(=O)NC(Cc2ccccc2)(Cc2ccccc2)C1=O)NCC1CCCCC1	0%
COc1ccc(C(=O)n2nc(-c3ccc(Cl)cc3)nc2N)cc1OC	41.4% (active)

SMILES	activation
CCCC(=O)NC(Nc1ccccc1OC)C(Cl)(Cl)Cl (stereo not given)	-10.4%
Cc1cccc(N(C(=O)Cc2cccs2)C(C(=O)NC2CCCC2)c2ccsc2)c1 (stereo not given)	-6.52%
c1ccc(-n2ncc3c(N4CCCC4)ncnc32)cc1	12.2%
C=CCn1c(Cn2nnc3ccccc32)nnc1SCC(=O)N/N=C/c1cc(Br)cc(OC)c1O	-7.49%
Cc1ccc(NC(=S)N/N=C2/CCCc3c(C)cc(C)cc32)cc1	10.5%
Cc1cc2c(cc1C)N(C(=O)CN1C(=O)c3ccccc3C1=O)C(C)(C)c1ssc(=S)c1-2	17.4%
CCCC1NC(=O)NC(C)=C1C(=O)OCC (stereo not given)	-16.9%
COc1ccc(NC(=O)CCNC(=O)Cn2ccc3ccccc3c2=O)c(OC)c1	49.9% (active)
CC(=O)c1ccc(OCCN2CCOCC2)cc1	29.4%
CC(C)CNC(=S)NNC(=O)c1ccccc1OC(F)F	-19%
Cc1cccc(-c2nc3c(c(SCC(=O)N4CCOCC4)n2)CCCC3)c1	16.6%
Cc1cccc(C)c1-n1c(C)cc(/C=C2\C(=O)NN(c3ccccc3)C2=O)c1C	-7.75%
CN(C)c1ccc(NC(=S)N(CCc2ccccc2)C2CC(=O)N(c3c(Cl)cccc3Cl)C2=O)cc1 (stereo not given)	-17.7%
Cc1ccccc1-n1c(C)cc(/C=N/NC(=O)c2ccc(CN3CCOCC3)cc2)c1C	20.5%
Cc1cc([N+](=O)[O-])c(NC2CCCCC2)c([N+](=O)[O-])c1	3.11%
O=C(CN1CCSCC1)N/N=C/c1ccc(F)cc1F	6.22%
Cc1cc(C)n(-c2cc(Oc3ccccc3)ncn2)n1	43.8% (active)
COc1ccc(CCNC(=S)NC(=O)/C=C/c2ccc(C)cc2)cc1OC	-6.74%
Nc1ccc(-c2sc(N)nc2-c2ccccc2)cc1	-1.63%
COC(=O)c1ccccc1OCC(=O)N1CCN(c2ccc(Cl)cc2)CC1	11.5%

SMILES	activation
NC(=NC(=O)c1ccccc1)N1CCOCC1	3.72%
Cc1ccnc(N2CCC(C(=O)NC3CCCCCC3)CC2)n1	-7.5%
CCn1c(SCc2ccc(C)cc2)nnc1-c1nn(-c2ccccc2)ccc1=O	0.15%
O=C(c1ccccn1)c1ncc(C(F)(F)F)cc1Cl	-0.58%
O=c1c2ccccc2nc2n1C(CSc1ccc(Cl)cc1)CN2 (stereo not given)	-5.53%
O=C1c2ccccc2C(=O)c2c1cccc2N1CCN(CCO)CC1	11.4%
O=C(COc1ccc2ccccc2c1)N1CCN(C(=O)c2cccs2)CC1	-12.1%
COc1ccc(C2C=C(c3ccc(Br)cc3)Nc3nc(NS(C)(=O)=O)nn32)cc1 (stereo not given)	5.63%
Cc1cc(O)cc(O)c1C(=O)Cc1cnn(-c2ccccc2)c1	-0.94%
CCOC(=O)C1=C(C)NC(C)=C(C(=O)OCC)C1c1ccccn1	1.56%
Cc1nn(C)cc1/C=C1\CCC/C(=C\c2cn(C)nc2C)C1=O	-13.1%
CCCCCCCC(=O)NC(Nc1ccccc1OC)C(Cl)(Cl)Cl (stereo not given)	-6.09%
CCOC(=O)c1cnc(-c2ccccc2)nc1Oc1ccc(C)cc1	-7.86%
O=c1c2c(nc3nc[nH]n13)CCC2	17.9%
O=[N+]([O-])c1ccc(Oc2ccc(F)cc2Br)c2ccncc12	-1.85%
Cc1nn(C)c(Oc2ccccc2)c1[N+](=O)[O-]	-6.86%
Cc1nnc(SCC(=O)NC(=O)NC2CCCC2)n1N	-1.65%
CC(=O)c1ccc(Oc2cc(C)nc(-n3nc(C)cc3C)n2)cc1	-11.2%
CC1=NC2(CCCc3c2no[n+]3[O-])N(O)C1(C)C (stereo not given)	168% (active)
CCC(=O)Nc1ccc2nc(C)n(Cc3ccccc3Cl)c(=O)c2c1	-5.54%
